High-throughput results: PubChem, several laboratories
Anthrax LF inh2 – blocks Bacillus anthracis lethal factor protease; AID 588501; multiplex microsphere protease cleavage assay, LF; 360,000 tested, 0.12% active; inhibition, % at 10 µM; also: plate controls were buffer without enzyme for full effect and enzyme alone for no effect
3CLpro inhibitor – SARS-CoV 3CLpro protease inhibition. inhibition, % at 6 µM. 290,000 tested, 0.14% active. P0C6X7. recombinant SARS-CoV 3CLpro, quenched FRET peptide cleavage; in the data active = inhibition above about 12%
Autofluor counter – counter-screen for toxin protease inhibitors: compound fluorescence; compound autofluorescence counterscreen, microsphere flow cytometry; hits give high values; fluorescence intensity (no concentration beside the values); 360,000 tested, 3.1% active; AID 624483; in the data active = fluorescence intensity above about 16000; inconclusive = no clear call, values can overlap the other calls
BoNT-A LC inh2 – blocks Botulinum neurotoxin A light chain protease; multiplex microsphere protease substrate cleavage, flow cytometry; inhibition, % at 10 µM; 360,000 tested, 0.17% active; AID 588499; also: plate controls were buffer without enzyme for full effect and enzyme alone for no effect
BoNT F protease – BoNT F light chain protease inhibition | Multiplex microsphere protease cleavage assay, flow cytometry | inhibition, % at 10 µM | 360,000 tested, 0.22% active | AID 588497; in the data active = inhibition above about 35%, passing the limit was not always enough; inconclusive = no clear call, values can overlap the other calls; also: plate controls were buffer without enzyme for full effect and enzyme alone for no effect
BJeLR lethal – BJeLR cell viability loss | BJeLR (HRASV12) viability, CellTiter-Glo ATP luminescence, 48 h | inhibition, % (test concentration not listed) | 300,000 tested, 0.17% active; in the data active = inhibition above about 50%; inconclusive = no clear call, values can overlap the other calls
Starred values were filed as active, the others as inactive; ? = inconclusive; . = not tested or not shown. Shown are actives, neighbours in structure and some others; about 3.6% of the full set was active somewhere. Rule as the data show it, unless noted: active = inhibition above about 30%; inconclusive = no clear call, values can overlap the other calls; inactive = below that.

SMILES	Anthrax LF inh2	3CLpro inhibitor	Autofluor counter	BoNT-A LC inh2	BoNT F protease	BJeLR lethal
CC(C)NC(=O)CSCc1c(F)cccc1Cl	-1	-2	16724*	-2	-3	-3
Cc1cc(=O)oc2cc(OCCCN3C(=O)c4ccccc4C3=O)ccc12	-1	2	2134	0	-5	2
O=C(CCC(=O)Nc1ccc(F)cc1)N/N=C/c1cccnc1	-2	-8	3943	-3	-6	7
CC(C)COc1ccc(-c2nn(-c3ccccc3)cc2/C=C2/SC(=S)N(CC(=O)O)C2=O)cc1	-10	2	4811	-4	2	0
Cc1ccc(NC(=S)NCc2ccccc2)cc1S(=O)(=O)N1CCCCC1	-4	2	4190	-1	1	7
Cc1ccc(NS(=O)(=O)c2c(C(=O)N3CCCCCC3)c(C)n(C)c2C)cc1C	-3	4	5847	0	2	-3
Cc1ccccc1NC(=O)C1CC(Cl)=CCC1C(=O)O (configuration not stated)	-9	0	21780*	2	-1	-1
CN1CCN(C(=O)Nc2cccc3ccccc23)CC1	-7	-2	18834*	3	3	.
O=C1CC(=O)C(n2cncn2)C(c2ccc(Cl)cc2)C1 (configuration not stated)	0	5	14844	5	7	-11
COc1ccccc1NC(=O)CSc1ncn(-c2ccccc2)n1	-5	-4	20548*	?	9	2
COc1ccc(S(=O)(=O)Oc2ccc3c(c2)O/C(=C\c2cccnc2)C3=O)cc1	-2	2	23126*	?	-2	-7
Cc1ccccc1CSc1nnc(NC(=O)C2COc3ccccc3O2)s1 (configuration not stated)	-16	-8	20631*	5	4	2
O=C(O)CCNC(=O)CCCn1nnc2ccccc2c1=O	-11	5	20247*	-19	-95	5
Cc1ccc2[nH]cc(C(=O)CN3CCN(c4ccccc4F)CC3)c2c1	-3	-5	19645*	-1	-1	-6
CC(=NNC(=O)CSCC(=O)NN=C(C)c1ccccc1)c1ccccc1	0	.	3810	0	4	.
C=CCSc1ncccc1C(=O)NCc1ccccc1	-3	0	21460*	3	3	-10
COc1ccc(N2CCN(S(=O)(=O)c3cccc(C(F)(F)F)c3)CC2)cc1	-11	-5	20076*	1	-4	-1
CCOC(=O)c1c(C)[nH]c(C(=O)OCC(=O)Nc2cc(Cl)ccc2OC)c1C	-5	-10	16877*	-3	-5	3
CCOC(=O)c1c(CN2CCN(CCO)CC2)n(C)c2cc(Br)c(OC)cc12	-1	-3	23678*	0	-2	-8
Cc1ccc(NC(=O)C2CCN(C(=O)NC3CCCCC3)CC2)cc1Cl	-4	3	3829	0	-6	-14
O=C(O)CCSc1nc2ccccc2s1	-4	-6	22416*	2	1	16
CCCN(CCC)S(=O)(=O)c1ccc(C(=O)OCCN2C(=O)c3cccc4c(N5CCOCC5)ccc(c34)C2=O)cc1	37*	1	10692	37*	32	0
CC(C)CC(=O)NCCc1ccncc1	1	-1	22906*	1	0	-6
Cc1sc(NC(=O)C2CCCCC2C(=O)O)c(C(N)=O)c1-c1ccccc1 (configuration not stated)	-8	0	6167	0	5	3
O=C(COc1ccccc1CNCc1ccccc1)Nc1ccccc1	-6	6	24425*	?	-12	17
SMILES	Anthrax LF inh2	3CLpro inhibitor	Autofluor counter	BoNT-A LC inh2	BoNT F protease	BJeLR lethal
O=C(NCc1ccccc1)N1CCC(n2cnc3cc(F)ccc32)CC1	-3	2	3603	0	-12	0
CSc1ccccc1NC(=O)CSCc1ccc(Br)cc1	-3	-1	16464*	-1	-1	-17
Cc1cccc(C)c1-n1nnnc1C1(C)CCC(=O)N1Cc1cccnc1 (configuration not stated)	4	.	5114	1	1	.
CSc1nc2ccccc2c(=O)n1-c1cccnc1	0	1	5467	0	-7	-3
CC(Sc1nc2ccccc2c(=O)n1CC1CCCO1)C(=O)N(C)c1ccccc1 (configuration not stated)	-4	.	4235	0	-7	.
CC(C)Cc1cc(C(=O)O)c2ccccc2n1	-3	-3	18252*	-9	-12	7
CCCCC1CCC(C(=O)NCc2ccc3c(c2)OCO3)CC1 (configuration not stated)	0	-8	23610*	-2	-2	0
CN(Cc1ccccc1)S(=O)(=O)c1ccc(S(=O)(=O)N2CCN(CCC#N)CC2)cc1	.	2	.	.	.	.
O=c1[nH]c2cc3c(cc2cc1C(c1nnnn1CC1CCCO1)N1CCCC1)OCO3 (configuration not stated)	1	-2	7833	0	1	0
CN(C)c1ccc(/C=C/c2ccc3ccccc3n2)cc1	19	1	4319	2	-63	71*
C=CCn1c(CCNC(=O)c2ccc(Cl)c(Cl)c2)nnc1SCCOc1ccc(OC)cc1	0	2	21454*	?	-3	-2
CCOC(=O)C1=C(C)NC(C)=C(C(=O)OCC)C1C(=O)OCC(=O)N(C)Cc1ccccc1	-4	.	3088	1	8	.
COc1ccc(C(=O)CC(=O)C(=O)Nc2cccc(C(C)=O)c2)cc1	-9	-2	3553	-3	-23	-6
c1ccc(CSc2nnc(Cc3ccccc3)o2)cc1	-4	2	4186	0	2	6
COc1ccc(-n2cc(-c3ccccc3)c3c(N4CCN(CCO)CC4)ncnc32)cc1	-2	-1	20444*	7	8	-8
CCOc1ccc(NCc2nnc(SCc3ccc(Cl)cc3)n2-c2ccccc2)cc1	-4	6	1946	-1	-5	-2
CC(=O)c1ccc(Sc2ccccc2)cc1	0	-3	22491*	2	4	-2
CC(=O)Nc1ccc(S(=O)(=O)N2CCN(CC(O)COc3ccc4ccccc4c3)CC2)cc1 (configuration not stated)	-1	-3	23688*	?	2	-2
COc1ccc(C(=O)Nc2cc(C(C)=O)c(/C=C/N(C)C)oc2=O)cc1	1	1	16251*	1	0	7
O=C(O)c1oc2ccccc2c1CSc1ccc(Cl)cc1	-10	8	3115	2	10	-4
CCOC(=O)CSc1nnc(CNC(=O)c2ccc(S(=O)(=O)N3CCCCC3)cc2)n1C	-5	-6	20926*	5	7	.
Cc1cc(C)n2c(SC(C)C(=O)NC3(C#N)CCCCC3)nnc2n1 (configuration not stated)	-2	.	3940	-1	-14	.
O=C(Nc1ccccc1Cl)C1CC(=O)N(c2ccccc2)C1 (configuration not stated)	-4	-1	5301	0	-10	-2
COc1cccc(NC(=O)CC2C(=O)NC3CCCCC3N2C(=O)c2ccc(F)cc2)c1 (configuration not stated)	-3	-2	12217	1	7	-3
